Results filed as inconclusive are left out. Entries that show only a call come without a potency. Calls of active or inactive are those of the source. Calls follow the shape of the dose curve; as a rule, active = well fitted curve in the direction sought with a large enough effect; inconclusive = small, poorly fitted or top-dose-only effect, or another doubt; inactive = no such curve, though single readings can be large; an effect the other way counts as inactive or inconclusive.
Key:
[1] = qHTS for Inhibitors of the Aldehyde Dehydrogenase Family (ALDH1A2, ALDH1A3, ALDH2, ALDH3A1) (AID 2061307); also: nearly all actives have a fitted effect of over 50% in size; as to potency: test system not described further here; potency is read from the fitted curve at half-maximal effect
[2] = target: Aldehyde dehydrogenase, mitochondrial (Homo sapiens) (UniProt P05091); assay: qHTS for Inhibitors of the Aldehyde Dehydrogenase Family (ALDH2) Primary screen (AID 2061308); also: nearly all actives have a fitted effect of over 55% in size
[3] = target: Retinaldehyde dehydrogenase 3 (Homo sapiens) (UniProt P47895); assay: qHTS for Inhibitors of the Aldehyde Dehydrogenase Family (ALDH1A3) Primary screen (AID 2061315); also: potency is read from the fitted curve at half-maximal effect
[4] = target: Retinal dehydrogenase 2 (Homo sapiens) (UniProt O94788); assay: qHTS for Inhibitors of the Aldehyde Dehydrogenase Family (ALDH1A2) Confirmation screens (AID 2061314); also: nearly all actives have a fitted effect of over 65% in size; also: potency is read from the fitted curve at half-maximal effect
[5] = target: Aldehyde dehydrogenase 1A1 (Homo sapiens) (UniProt P00352); assay: qHTS for Inhibitors of the Aldehyde Dehydrogenase Family (ALDH1A1) Confirmatory screens (AID 2061316); also: nearly all actives have a fitted effect of over 65% in size; also: potency is read from the fitted curve at half-maximal effect

| SMILES | Potency [1] | Potency [2] | Potency [3] | Potency [4] | Potency [5] |
| --- | --- | --- | --- | --- | --- |
| COc1cc(/C=C2\C(=O)Nc3ccccc32)ccc1O | inactive | inactive | inactive | – | – |
| O=C(O)C1CCN(c2ncc(-c3ccc4c(c3)OCCCO4)s2)CC1 | 1.52 µM (active) | inactive | 0.447 µM (active) | – | – |
| O=C(Nc1nc(-c2ccccc2)cs1)c1ccncc1NS(=O)(=O)c1ccccc1Cl | 22.5 µM (active) | inactive | inactive | – | – |
| N#Cc1nc(Nc2ccccc2)nc(NC2CCCCC2)n1 | 0.708 µM (active) | inactive | inactive | inactive | – |
| O=C(Nc1nc(-c2ccccc2)cs1)c1ccncc1NS(=O)(=O)c1ccc2ccccc2c1 | 2.51 µM (active) | inactive | inactive | 7.12 µM (active) | 8.96 µM (active) |
| COc1cccc(CN2C(=O)c3ccccc3NC2c2ccc(OC)c(COc3ccc(NC(C)=O)cc3)c2)c1 (stereo not drawn) | 3.55 µM (active) | inactive | inactive | – | – |
| O=C(Nc1cncc(Cc2ccccc2)c1)c1ccc(-c2cccc([N+](=O)[O-])c2)o1 | 1.27 µM (active) | inactive | inactive | 12.7 µM (active) | 3.18 µM (active) |
| COc1ccc(C2Nc3ccccc3C(=O)N2Cc2ccccc2)cc1COc1ccc(NC(C)=O)cc1 (stereo not drawn) | 3.18 µM (active) | inactive | inactive | – | – |
| COc1ccc(C2Oc3ccccc3C(=O)N2Cc2ccccc2)cc1COc1ccc(NC(C)=O)cc1 (stereo not drawn) | 0.283 µM (active) | inactive | inactive | 7.12 µM (active) | – |
| O=[S+]([O-])(Nc1ccc(-c2nc3ccccc3[nH]2)cc1)c1ccc2c(c1)OCO2 | inactive | inactive | inactive | 15.9 µM (active) | inactive |
| O=S(=O)(c1ccccc1)N1CCN(c2nc(-c3ccc(Br)cc3)cs2)CC1 | 7.98 µM (active) | inactive | inactive | inactive | 10.1 µM (active) |
| O=C([C@H](Cc1ccc(O[S+](=O)([O-])c2cccnc2)cc1)N[S+](=O)([O-])c1cccc2cnccc12)N1CCN(c2ccccc2)CC1 | inactive | inactive | inactive | – | – |
| FC(F)Oc1ccc(C2=Nn3c(nnc3-c3ccccc3C(F)(F)F)SC2)cc1OCC1CC1 | 2.83 µM (active) | inactive | inactive | 17.9 µM (active) | inactive |
| Cc1ccnc(CC(=S)N2CCN(c3cccc(C(F)(F)F)c3)CC2)c1 | 10 µM (active) | inactive | inactive | 12.7 µM (active) | 10.1 µM (active) |
| CN1CCN(c2ccc(Nc3nn4c(=O)c5ccccc5nc4s3)cc2)CC1 | inactive | inactive | inactive | 14.2 µM (active) | 12.7 µM (active) |
| CN(CC(=O)O)c1ncnc2ccc(-c3ccc4c(c3)OCO4)cc12 | inactive | inactive | inactive | – | – |

| SMILES | Potency [1] | Potency [2] | Potency [3] | Potency [4] | Potency [5] |
| --- | --- | --- | --- | --- | --- |
| FC(F)(F)c1ccc(-c2ccc(CNc3nc(-c4ccccc4C(F)(F)F)nc4ccccc34)cc2)cn1 | 8.91 µM (active) | inactive | inactive | 25.2 µM (active) | 7.98 µM (active) |
| COc1ccc(C2Nc3ccccc3C(=O)N2Cc2ccncc2)cc1COc1ccc(NC(C)=O)cc1 (stereo not drawn) | 3.57 µM (active) | inactive | inactive | 5.04 µM (active) | – |
| Cc1cc(NC(=O)c2ccc(NC(=O)Cc3ccc(Cl)c(Cl)c3)cc2)no1 | inactive | inactive | inactive | – | – |
| COc1ccc(S(=O)(=O)N2CCN(S(=O)(=O)c3ccc4c(c3)OCCO4)CC2)cc1 | inactive | inactive | inactive | – | – |
| N#Cc1nc(Nc2cccc(Cl)c2)nc(NC2CCCC2)n1 | 0.708 µM (active) | inactive | inactive | – | – |
| CN(C)CCCNc1ccc(NC(=O)c2cccs2)cn1 | inactive | inactive | inactive | 5.65 µM (active) | – |
| COc1ccc(C2=Nn3c(nnc3-c3ccc(OC)cc3)SC2)cc1 | 7.98 µM (active) | inactive | inactive | inactive | inactive |
| Cc1ccc(N[S+](=O)([O-])c2cc3c(cc2Cl)NC(=O)CO3)cc1Br | 10.1 µM (active) | inactive | inactive | 14.2 µM (active) | – |
| O=C([C@H](Cc1ccc(O[S+](=O)([O-])c2cccnc2)cc1)N[S+](=O)([O-])c1ccccn1)N1CCN(c2ccccc2)CC1 | 15.8 µM (active) | inactive | inactive | 7.98 µM (active) | 5.04 µM (active) |
| O=C(c1cccs1)c1nonc1C(=O)c1cccs1 | inactive | inactive | inactive | – | – |
| CN(C)CCCNC(=O)c1ccc(-c2cnc3c(O)cccc3c2)cc1 | inactive | inactive | inactive | inactive | – |
| O=C(O)c1ccc(-n2cccc2/C=C2\SC(=O)N(Cc3ccc(F)cc3)C2=O)cc1 | 7.98 µM (active) | inactive | inactive | – | – |
| CCCCN(C)C(=O)Cn1nc(-c2ccc(Cl)cc2)ccc1=O | inactive | inactive | inactive | – | – |
| Cc1cc(-c2nnc3n2CCCCC3)c(C)n1-c1ccc(Cl)c(Cl)c1 | inactive | inactive | inactive | 20.1 µM (active) | 14.2 µM (active) |
| O=C(CN1C(=O)N/C(=C\c2cn(-c3cccc(C(=O)O)c3)cn2)C1=O)Nc1ccccc1Cl | inactive | inactive | inactive | inactive | inactive |
